Dicer processing – human Dicer pre-microRNA cleavage inhibition; Q9UPY3; cat-ELCCA pre-miR-21 Dicer processing, chemiluminescence; active compounds read high; z-score at 25 µM; 6% of 47,000 active; AID 1347074; in the data active means z-score above about 3, passing the limit was not always enough;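 further: plate controls were vehicle for no effect and no enzyme for full effect; higher signal means more uncleaved substrate so more Dicer inhibition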
Numbers without * were called inactive; ! = a repeat was not active. Only a selection was taken, and hits are over-represented in it overall.

SMILES	Dicer processing
CSCCC(NC(=O)c1ccc(C(F)(F)F)cc1)C(=O)NNS(=O)(=O)c1ccccc1Cl (configuration not stated)	0.38
CC1CC(C)CN(c2ccc(N)cc2C(=O)O)C1 (configuration not stated)	-1.61
CCC(C)OC(=O)C(C)Oc1ccc2c(=O)c(Oc3cccc(C)c3)coc2c1 (configuration not stated)	-1.06
CCOC(=O)c1sc2nc(C)cc(C)c2c1N(C(C)=O)C(C)=O	3.36*
CNc1nc2c(N)ncnc2n1[C@H]1O[C@@H](CO)[C@H](O)[C@@H]1O	-0.07
O=C(Nc1nnc(C2CC2)s1)Nc1cccc2ccccc12	1.09
O=C(CSc1nnc2c(n1)[nH]c1ccccc12)Nc1nc2ccccc2s1	5.39*
CCN(C(=O)c1cnccc1C(F)(F)F)c1cccc(C)c1C	-0.66
CCN(Cc1cc(Cl)cc(Cl)c1)C(=O)c1cnc(OC)cc1C(F)(F)F	-1.49
CSc1nsc(SCC(=O)NCc2ccco2)n1	-0.97
O=C(CSc1nnc2ccccn12)Nc1ccc(Cl)cc1	0.1
O=C(O)c1cc2cc(Cc3cccnc3)ccc2o1	3.63*
COc1ccc(C2OCC3(COC(C)=O)C(C)C=C(C)C2C3C)cc1 (configuration not stated)	1.18
Cc1ccccc1Cn1c(NCC2CCCO2)nc2c1c(=O)n(C)c(=O)n2C (configuration not stated)	1.66
O=C(Nc1ccc(C(F)(F)F)cc1)N1CCCc2ccccc21	0.59
O=c1oc2ccccc2cc1S(=O)(=O)c1ccccc1	-0.85
c1ccc(CNc2nc3ccccc3n2CCN2CCOCC2)nc1	5.36*
CC(C)(C)NC(=O)c1cc2nc(-c3ccc(Br)cc3)cc(C(F)(F)F)n2n1	-1.21
CC1(C)CC(=O)C2=C(C1)c1c(ccc3ccccc13)NC2c1ccccc1 (configuration not stated)	2.97
O=C1CC(N2CCC(c3ccncc3)CC2)C(=O)N1c1ccc(F)c(Cl)c1 (configuration not stated)	1.07
CCOC(=O)C(Nc1cccc(C)c1)(NS(=O)(=O)c1ccc(C)cc1)C(F)(F)F (configuration not stated)	-0.19
Cc1ccc(S(=O)(=O)n2ccnc2C)cc1C	0.01
CCOC(=O)/C(C)=N/Nc1ccc(C)c(C)c1	0.42
CCCS(=O)(=O)c1c(S(=O)(=O)CCC)c2c(C)cccn2c1C(=O)OC	0.26
CCOC(=O)COc1nc(-c2ccccc2)cc(-c2ccccc2)c1C#N	0.94
SMILES	Dicer processing
COc1cc(C2C(C#N)=C(N)Oc3cc(O)ccc32)ccc1OCc1ccccc1 (configuration not stated)	1.75
Cc1ccc2c(C)nc(NC3=NCN(Cc4ccccc4)CN3)nc2c1	-0.01
COCc1cc(N2CCCCC2)nc(-c2csc(C)n2)n1	0.02
CC(CCc1ccc(O)cc1)NCCc1ccc(O)c(O)c1 (configuration not stated)	6.96*!
CC1=C(C(=O)Nc2nc3ccccc3s2)C(c2cccc(Br)c2)C2=C(CCCC2=O)N1 (configuration not stated)	3.18*
COc1ccc(O)c(C2=NN3C(C2)c2cccc(OC)c2OC3c2cccc(O)c2)c1 (configuration not stated)	5.07*
Cc1cc2c(c(Sc3ccc(Cl)cc3)n1)C(=O)N(Cc1ccc(Cl)cc1Cl)C2=O	-1.28
CCSC1=C(C#N)C(=O)NC(c2ccc(OC)c(OC)c2)S1 (configuration not stated)	0.5
O=C1CCC2C(=O)N(Cc3ccccc3)C(=O)C2C1 (configuration not stated)	2.41
Clc1cc2nsnc2cc1Cl	0.42
O=C(CC1(O)C(=O)N(Cc2ccccc2Cl)c2ccccc21)c1ccncc1 (configuration not stated)	1.51
CN(C(=O)CSc1nc(-c2ccco2)cc(C(F)(F)F)n1)c1ccccc1	-0.46
COC(=O)CSc1nc2ccc(Cl)cc2s1	0.92
Cn1c(-c2ccccc2)cccc1=O	3.77*
Cn1ccnc1C(O)c1ccccc1 (configuration not stated)	1.26
CCO/C=C1\C(=O)N(c2ccccc2)C(=O)c2cc(OC)ccc21	3.3*
Cc1ccc(C2CC(=O)c3cnc(N4CCN(Cc5ccc6c(c5)OCO6)CC4)nc3C2)cc1 (configuration not stated)	0.38
CS(=O)(=O)/C(C#N)=C/c1c(-c2ccccc2)nc2n1CCS2	1.54
Nc1nc2ccccc2n1Cc1ccccc1	-0.02
Cc1c(NC(=O)Nc2ccc(Cl)cc2Cl)sc2nc(-c3ccc(Cl)cc3)nn12	-1.85
CSc1sc(NC(=O)Nc2ccc(Cl)cc2)cc1S(=O)(=O)C(C)C	3.94*
Fc1cc2[nH]c(=S)[nH]c2cc1Cl	4.18*
Cc1ccc(C2/C(=C(\O)c3ccc(Cl)cc3)C(=O)C(=O)N2CCCn2ccnc2)cc1 (configuration not stated)	-1.65
CCOC(=O)N1CCN(S(=O)(=O)c2ccc(C(F)(F)F)cc2)CC1	-0.42
O=C(c1ccncc1)N1CCN(Cc2ccc3c(c2)OCO3)CC1	0.43
SMILES	Dicer processing
C=CCOC(=O)Oc1ccc2c(=O)c(Oc3cc(C)cc(C)c3)coc2c1	3.01*
CC(=O)OC(C)CNc1nc2c([nH]1)c(=O)n(C)c(=O)n2C (configuration not stated)	-0.65
Cc1ccc(C2Nn3c(C)nnc3SC2C(=O)NCC2CCCO2)cc1 (configuration not stated)	-0.76
Cc1ccc(-c2nc(NC(=O)c3ccc(C(F)(F)F)cc3)sc2C)cc1Cl	1.08
Cc1ccc(-n2c(=O)[nH]c3c(oc4nc(-c5ccccc5)cc(-c5ccccc5)c43)c2=O)cc1	2.25
COc1ccc(-c2ccnc3[nH]n(-c4nc(C)cc(C)n4)c(=O)c23)cc1	0.7
N#Cc1cccnc1N1CCCN(C(=O)Nc2cccs2)CC1	-0.34
c1ccc(N2CCN(c3nc4ccccc4[nH]3)CC2)nc1	3.48*
O=C(CN1CCc2ccccc21)Nc1scc2c1c(=O)oc1ccccc12	-4.59
O=C(O)CN1C(=O)C(=O)/C(=C(\O)c2ccc(Br)cc2)C1c1ccccc1 (configuration not stated)	-1.62
Cc1c(NS(=O)(=O)c2ccccc2)cc(Cl)c(O)c1C	2.15
COc1ccc(/C(O)=C2/C(=O)C(=O)N(CCN3CCOCC3)C23C(=O)N(C)c2ccccc23)cc1 (configuration not stated)	3.47*
Cc1c(NC(=O)OCc2ccccc2)c(=O)n(-c2ccccc2)n1C	-0.02
C\C(=N/N=C(\N=C\N(C)C)SCc1ccc(Cl)cc1Cl)c1ccc(C)nc1	-3.7
CC(C)(C)c1cc2ncnc(N3CCN(c4ncnc5cc(C(C)(C)C)sc45)CC3)c2s1	-0.57
O=S(=O)(c1ccccc1)n1ccc(-c2cnc3cc(Cl)c(Cl)cc3n2)c1	0.74
Nc1ccc2nc(-c3ccc(-c4nc5ccc(N)cc5[nH]4)cc3)[nH]c2c1	0.33
CCOc1ccc(C2Nc3ccc(C)cc3-c3cc(C)nn32)cc1 (configuration not stated)	1.47
CCOC(=O)Cn1c(=O)c2c(nc3n2CCN3c2ccc(OC)cc2)n(C)c1=O	-1.46
COc1cc(OC)cc(C(C)(C)OC(=O)N[C@@H](C)C(=O)O)c1	-1.17
COc1ccc(OC(=O)N2CCOCC2)cc1	4.98*
COc1ccc(/C(O)=C2\C(=O)C(=O)N(CCN3CCNCC3)C2c2ccc(OC)cc2)cc1 (configuration not stated)	0.81
CCOC(=O)C1=C(C)N(c2ccc(Br)cc2)C(=O)C1	3.76*
CC(C)S(=O)(=O)c1csc(NC(=O)N=S(C)(=O)c2ccc(Cl)cc2)c1Cl (configuration not stated)	-0.93
O=S(=O)(Nc1ccc2c(c1)OCO2)c1ccc(Cl)cc1	-0.39
SMILES	Dicer processing
O=C1CC(Nc2ccc(F)cc2)C(=O)N1c1ccc(N2CCCCC2)cc1 (configuration not stated)	-0.19
CCN1C(=O)C2(/C(=C(/O)c3ccc4c(c3)CC(C)O4)C(=O)C(=O)N2CCCOC)c2ccccc21 (configuration not stated)	2.93
O=C1CCCC/C1=C\Nc1ccccc1	4.28*
O=C1c2c(O)cccc2Cc2cccc(O)c21	0.28
Cc1ccc(S(=O)(=O)NNC(=S)Nc2ccccc2)cc1	0.06
O=S(=O)(NCc1ccccn1)c1ccc(S(=O)(=O)c2ncc(C(F)(F)F)cc2Cl)s1	-0.86
